Measured values as given in PubChem BioAssay.
Several values for one entry are separate records, joined by “and”; a condition that tells them apart may be missing. Identical values can stand only once. For part of these data: Measured potencies and affinities stand elsewhere. Activity calls are given as the source filed them. Unless noted, no rule for the calls is given here.

Key:
[1] = antimalarial activity against Dd2 strain (AID 2302;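 active = growth inhibition above 50% at the single 2 µM test dose, taken to imply half-maximal potency below 2 µM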;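 also: 0% = DMSO untreated growth and 100% = chloroquine plus artemisinin killed control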); conditions: P. falciparum Dd2 in RBCs, LDH growth readout, 72 h; at 2 µM; active compounds read high
[2] = human hepatoma cell viability loss – ATP luminescence, cytotoxicity control for P. falciparum antimalarial project, primary screen (AID 2303;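 active = inhibition above 50%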;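 also: 0% = DMSO wells and 100% = digitonin-killed cells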); conditions: HepG2 viability, 24-48 h, at 10 µM, active compounds read high
[3] = biological target: L-lactate dehydrogenase (Plasmodium falciparum (isolate CDC / Honduras)) (UniProt Q27743); test: PfLDH activity inhibition – cell lysate, 3D7 strain, counter-screen for P. falciparum growth inhibition project (AID 2304);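 also: 0% = vehicle and 100% = reference inhibitor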; conditions: P. falciparum 3D7 crude extract, LDH APAD/NBT absorbance; at 2 µM; active compounds read high
[4] = inhibition of 3D7 malaria parasite growth – strain 3D7 (AID 2306);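 also: 0% = DMSO wells and 100% = chloroquine plus artemisinin control wells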; conditions: P. falciparum 3D7 erythrocytic growth, LDH absorbance, 72 h; at 2 µM; active compounds read high
[5] = biological target: Calcium-dependent protein kinase 1 (Plasmodium falciparum (isolate 3D7)) (UniProt P62344); test: PfCDPK1 kinase inhibitors, biochemical, TCAMS library (AID 1159585; cut-off not given, nearly all actives have IC50 up to about 0.98 µM;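 also: inhibitors leave more ATP so luminescence rises with inhibition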); conditions: recombinant PfCDPK1, Kinase-Glo ATP depletion luminescence
[6] = biological target: Plasmodium falciparum protein kinase 6 (PK6, PF3D7_1337100) (UniProt Q8IDW1); test: PfPK6 kinase inhibitors, biochemical, TCAMS library (AID 1159586); conditions: recombinant PfPK6, Kinase-Glo ATP depletion luminescence
[7] = biological target: Protein kinase 7 (PK7), Plasmodium falciparum 3D7 (PF3D7_0213400) (UniProt Q7YTF7); test: inhibition of Plasmodium PK7 catalytic activity – biochemical, TCAMS antimalarial set, Kinase-Glo luminescence (AID 1159587); conditions: recombinant PfPK7, Kinase-Glo ATP depletion luminescence
[8] = biological target: Calcium-dependent protein kinase 4 (Plasmodium falciparum (isolate 3D7)) (UniProt Q8IBS5); test: PfCDPK4 kinase inhibitors, biochemical, TCAMS library (AID 1159588; cut-off not given, nearly all actives have IC50 up to about 0.91 µM); conditions: recombinant PfCDPK4, Kinase-Glo ATP depletion luminescence
Chain of Calcium-dependent protein kinase 4 (Plasmodium falciparum (isolate 3D7)) (Q8IBS5 whole entry, looked up): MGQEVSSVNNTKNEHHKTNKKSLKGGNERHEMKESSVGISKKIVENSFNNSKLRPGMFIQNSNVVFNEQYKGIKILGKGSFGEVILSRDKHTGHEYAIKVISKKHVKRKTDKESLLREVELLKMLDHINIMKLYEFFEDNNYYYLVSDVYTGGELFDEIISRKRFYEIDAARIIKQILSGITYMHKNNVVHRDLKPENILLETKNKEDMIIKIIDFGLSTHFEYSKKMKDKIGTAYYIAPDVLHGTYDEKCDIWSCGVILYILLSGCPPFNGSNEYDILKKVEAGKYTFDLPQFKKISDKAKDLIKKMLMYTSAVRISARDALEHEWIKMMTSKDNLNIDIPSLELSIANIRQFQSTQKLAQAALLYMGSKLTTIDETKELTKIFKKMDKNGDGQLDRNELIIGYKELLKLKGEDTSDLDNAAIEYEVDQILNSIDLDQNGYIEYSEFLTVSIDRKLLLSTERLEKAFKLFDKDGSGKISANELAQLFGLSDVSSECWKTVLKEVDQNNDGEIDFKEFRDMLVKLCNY

Chain of Calcium-dependent protein kinase 1 (Plasmodium falciparum (isolate 3D7)) (P62344 whole entry, looked up): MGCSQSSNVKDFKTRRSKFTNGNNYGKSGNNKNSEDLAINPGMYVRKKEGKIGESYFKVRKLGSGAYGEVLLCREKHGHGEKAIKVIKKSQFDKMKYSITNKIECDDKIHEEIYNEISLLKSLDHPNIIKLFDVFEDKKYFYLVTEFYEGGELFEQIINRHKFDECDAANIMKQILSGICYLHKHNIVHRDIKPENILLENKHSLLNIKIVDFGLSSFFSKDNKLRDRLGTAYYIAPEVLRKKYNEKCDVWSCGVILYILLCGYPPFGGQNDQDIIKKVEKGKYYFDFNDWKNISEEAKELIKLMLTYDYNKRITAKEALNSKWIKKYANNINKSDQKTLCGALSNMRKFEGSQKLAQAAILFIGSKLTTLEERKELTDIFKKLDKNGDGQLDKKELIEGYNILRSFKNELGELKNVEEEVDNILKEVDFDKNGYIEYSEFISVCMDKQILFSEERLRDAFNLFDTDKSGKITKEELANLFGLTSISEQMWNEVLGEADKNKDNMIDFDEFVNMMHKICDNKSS
Chain of Protein kinase 7 (PK7), Plasmodium falciparum 3D7 (PF3D7_0213400) (Q7YTF7 1-343): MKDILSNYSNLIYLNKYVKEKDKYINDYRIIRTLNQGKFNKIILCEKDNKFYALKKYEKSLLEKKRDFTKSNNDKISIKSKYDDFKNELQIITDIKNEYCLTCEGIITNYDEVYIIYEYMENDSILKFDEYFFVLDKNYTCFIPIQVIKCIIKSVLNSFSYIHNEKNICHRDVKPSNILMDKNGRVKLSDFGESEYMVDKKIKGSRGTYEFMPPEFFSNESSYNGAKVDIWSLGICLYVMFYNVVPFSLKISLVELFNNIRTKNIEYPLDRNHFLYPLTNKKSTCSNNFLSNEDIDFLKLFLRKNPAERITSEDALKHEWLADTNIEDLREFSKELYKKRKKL
Chain of L-lactate dehydrogenase (Plasmodium falciparum (isolate CDC / Honduras)) (Q27743 whole entry, looked up): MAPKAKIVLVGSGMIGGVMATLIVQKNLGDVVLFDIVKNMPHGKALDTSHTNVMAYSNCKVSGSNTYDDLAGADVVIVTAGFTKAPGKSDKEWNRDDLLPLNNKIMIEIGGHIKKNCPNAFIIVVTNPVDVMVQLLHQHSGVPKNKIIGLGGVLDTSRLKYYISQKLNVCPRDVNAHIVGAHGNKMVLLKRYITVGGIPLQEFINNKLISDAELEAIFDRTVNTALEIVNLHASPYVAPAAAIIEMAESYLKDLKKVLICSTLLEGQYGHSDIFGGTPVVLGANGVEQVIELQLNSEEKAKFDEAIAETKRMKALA
Chain of Plasmodium falciparum protein kinase 6 (PK6, PF3D7_1337100) (Q8IDW1 1-305): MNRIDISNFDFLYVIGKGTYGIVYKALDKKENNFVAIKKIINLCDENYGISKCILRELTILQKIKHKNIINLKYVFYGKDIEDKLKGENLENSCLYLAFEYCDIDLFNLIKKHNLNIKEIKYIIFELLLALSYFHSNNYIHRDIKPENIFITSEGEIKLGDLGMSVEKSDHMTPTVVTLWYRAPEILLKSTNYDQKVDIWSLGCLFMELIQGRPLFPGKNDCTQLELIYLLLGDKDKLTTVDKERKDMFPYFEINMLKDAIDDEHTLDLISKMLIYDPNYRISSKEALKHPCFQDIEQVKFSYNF

COc1cc(CN2CCN(c3ccnc(N(C)C4CCN(C)CC4)n3)CC2)cc(Cl)c1O
active: growth inhibition [1] 63% | growth inhibition [4] 94%
inactive: inhibition [2] 11% | inhibition [3] -5% | outcome [5] | outcome [6] | outcome [7] | outcome [8]

Cc1ccc(C2(O)C[C@H]3CC[C@@H](C2)N3C)cc1 (some centres undefined)
active: growth inhibition [4] 92%
inactive: growth inhibition [1] 16% | inhibition [2] -6% | inhibition [3] -4% | outcome [5] | outcome [6] | outcome [7] | outcome [8]

CC(C)(C)c1ccc(Cn2nc(C(=O)N3CCN(C(=O)C4CCCO4)CC3)c3ccccc32)cc1 (centres undefined)
inactive: inhibition [2] -2% | inhibition [3] -3% | outcome [5] | outcome [6] | outcome [7] | outcome [8]
active: growth inhibition [1] 83% | growth inhibition [4] 90%

CC(=O)Nc1ccc(OCCN(CC(C)(C)C)c2ccc(C#N)c(C(F)(F)F)c2)c(Cl)c1
inactive: inhibition [2] -6% | inhibition [3] -1% | outcome [5] | outcome [6] | outcome [7] | outcome [8]
active: growth inhibition [1] 93% | growth inhibition [4] 87%

CN1C(=O)[C@H](NC(=O)[C@@H](Cc2ccccc2)NC(=S)Nc2ccccc2)N=C(c2ccccc2)c2ccccc21
inactive: growth inhibition [1] 23% | inhibition [2] -8% | inhibition [3] -1% | outcome [5] | outcome [6] | outcome [7] | outcome [8]
active: growth inhibition [4] 86%

CC(=O)Nc1ccc(CN2CCC(N(C)c3cc(NC(=O)c4cccc(F)c4)ccn3)CC2)cc1
active: growth inhibition [4] 85%
inactive: growth inhibition [1] -1% | inhibition [2] 4% | inhibition [3] 2% | outcome [5] | outcome [6] | outcome [7] | outcome [8]

COc1ccc(CN(C2CC2)C(C)C(=O)c2[nH]c(C)c(C(C)=O)c2C)cc1 (centres undefined)
inactive: inhibition [2] 40% | inhibition [3] -3% | outcome [5] | outcome [6] | outcome [7] | outcome [8]
active: growth inhibition [1] 64% | growth inhibition [4] 98%

FC(F)(F)c1ccc(NC(=S)NC2CCC(CN3CCC(c4c[nH]c5ccccc45)CC3)CC2)cc1 (centres undefined)
active: growth inhibition [1] 99% and 100% | inhibition [2] 65% and 92% | growth inhibition [4] 100% and 101%
inactive: inhibition [3] 2% and -1% | outcome [5] | outcome [6] | outcome [7] | outcome [8]

COc1ccc(C=CC(=O)NC2CCC(CN3CCC(c4c[nH]c5ccccc45)CC3)CC2)cc1OC (centres undefined)
active: growth inhibition [1] 85% and 72% | growth inhibition [4] 100% and 101%
inactive: inhibition [2] 15% and 14% | inhibition [3] 1% and -1% | outcome [5] | outcome [6] | outcome [7] | outcome [8]

CC[C@H]1CN2CC[C@@H]1C[C@H]2[C@H](O)c1cc(-c2c(C)noc2C)nc2ccc(OC)cc12
inactive: inhibition [2] 4% | inhibition [3] -1% | outcome [5] | outcome [6] | outcome [7] | outcome [8]
active: growth inhibition [1] 98% | growth inhibition [4] 100%

COc1ccc(OC)c([C@H](O)[C@@H](C)NCc2cc(Cl)ccc2O)c1
active: growth inhibition [1] 99% | growth inhibition [4] 97%
inactive: inhibition [2] 11% | inhibition [3] 4% | outcome [5] | outcome [6] | outcome [7] | outcome [8]

CCCCCC(C)C(C)c1cc(O)c2c3c(c(=O)oc2c1)CN(Cc1ccccc1)CC3 (centres undefined)
inactive: growth inhibition [1] 47% | inhibition [2] 4% | inhibition [3] -2% | outcome [5] | outcome [6] | outcome [7] | outcome [8]
active: growth inhibition [4] 99%

Cc1[nH]c2ccc(NS(C)(=O)=O)cc2c1C1CCN(CC2CCN(C(=O)/C=C/c3ccc(Cl)c(Cl)c3)CC2)CC1
inactive: inhibition [2] 15% | inhibition [3] -4% | outcome [5] | outcome [6] | outcome [7] | outcome [8]
active: growth inhibition [1] 83% | growth inhibition [4] 99%

CO/C=C(/C(=O)OC)c1ccccc1Oc1cc(Oc2ccccc2C#N)ncn1
active: growth inhibition [1] 98% | growth inhibition [4] 98%
inactive: inhibition [2] 7% | inhibition [3] 3% | outcome [5] | outcome [6] | outcome [7] | outcome [8]

COCC(=O)N(Cc1ccccc1-c1cccc(CNCCc2ccccc2)c1)C1CCN(Cc2ccccc2)CC1
active: growth inhibition [4] 93%
inactive: growth inhibition [1] 36% | inhibition [2] 21% | inhibition [3] 3% | outcome [5] | outcome [6] | outcome [7] | outcome [8]

Cc1cc(O)cc2c(C3CCN(CC4CCC(NC(=O)/C=C/c5ccccc5Cl)CC4)CC3)c[nH]c12 (centres undefined)
inactive: inhibition [2] 21% | inhibition [3] 1% | outcome [5] | outcome [6] | outcome [7] | outcome [8]
active: growth inhibition [1] 84% | growth inhibition [4] 99%

O=C(Nc1cc(C(F)(F)F)cc(C(F)(F)F)c1)N1CCC(CN2CCC(c3c[nH]c4ccccc34)CC2)CC1
active: growth inhibition [1] 99% | growth inhibition [4] 100%
inactive: inhibition [2] 42% | inhibition [3] -1% | outcome [5] | outcome [6] | outcome [7] | outcome [8]

COc1cc(C=CC(=O)NC2CCC(CN3CCC(c4c[nH]c5ccccc45)CC3)CC2)cc(OC)c1 (centres undefined)
inactive: inhibition [2] 38% | inhibition [3] -9% | outcome [5] | outcome [6] | outcome [7] | outcome [8]
active: growth inhibition [1] 90% | growth inhibition [4] 101%
